The record followed here is PubChem BioAssay (EPA / NIEHS).

Several values for one entry are separate records, joined by “and”; a condition that tells them apart may be missing. Equal values may be shown once. Activity calls are given as the source filed them. The calls were made as follows: active = hit-call score of the fitted dose curve at least 0.9, where 1 is the maximum; inactive = score below 0.9.

Read-out in one assay: not listed separately
Description: BSK_CASM3C_Proliferation: Cell Proliferation Assessment in the BioMAP Diversity Plus: CASM3C Assay (AID 2283047).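 Also: sulforhodamine B total protein stain as relative cell number at 560 nm; sub-confluent cells exposed 48 h before staining; fitted both ways against DMSO so gain or loss of cell number.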 Particulars: primary human coronary artery smooth muscle cells.
Turning to `Clc1nc(Cl)c(Cl)c(Cl)c1Cl`, the outcome was inactive.

Regarding `CC[C@H]1OC(=O)[C@H](C)[C@@H](O[C@H]2C[C@@](C)(OC)[C@@H](O)[C@H](C)O2)[C@H](C)[C@@H](O[C@@H]2O[C@H](C)C[C@H](N(C)C)[C@H]2O)[C@](C)(O)C[C@@H](C)C(=O)[C@H](C)[C@@H](O)[C@]1(C)O`, the result was inactive.

With `CCOc1cccc(-n2cc(C(=O)N3CCN(c4cc(C(=O)O)c5ccccc5c4)CC3)nc2-c2ccc(C)cc2)c1`, the half-maximal activity concentration (AC50) is 30.4 µM (active).

For `CC(C)CCCCCCOC(=O)c1ccc(C(=O)OCCCCCCC(C)C)c(C(=O)OCCCCCCC(C)C)c1`, the result was inactive.

With `Cc1[nH]cnc1C[C@H]1CCc2c(C)c3ccccc3n2C1=O`, the AC50 was 26.4 µM (active).

Consider `Oc1ccc2c(c1)-c1ccccc1C2`, for which the AC50 was 6.61 µM (active).

For `CCCN(C1CCN(C(=O)C2CCNCC2)CC1)[C@@H]1CCc2ccc(OC)cc2C1`, the outcome was inactive.

As for `COC(=O)c1ccccc1O`, the result was inactive.

For the compound `COCCOCCOCCOC`, the result was inactive.

As for `O=c1[nH]c2ccc(S(=O)CCN3CCC(Cc4ccc(F)cc4)CC3)cc2o1` (stereo not drawn), the outcome was inactive.

Take `O=C(O)CC(O)C(=O)O` (stereo not drawn): the result was inactive.

Regarding `CC(C)CC(C)(O)C#CC(C)(O)CC(C)C` (stereo not drawn), the result was inactive.

On to `CC/C(=C\C(=N/O)C(N)=O)C(C)[N+](=O)[O-]` (stereo not drawn), for which the outcome was inactive.

With `COCCOc1cc2cc(C(=O)NC3CCN(C(C)C)CC3)n(CC(=O)Nc3ccc(Cl)cn3)c2cn1`, the result was inactive.

On to `COC(=O)CC(=O)OC`, for which the result was inactive.

On to `C1N2CN3CN1CN(C2)C3`, for which the result was inactive.

`CNCc1ccc(NC(=O)c2c[nH]c3c2C(=O)CCC3)cc1`: the outcome was inactive.

With `CC(=O)OC[C@H]1O[C@@](COC(C)=O)(O[C@H]2O[C@H](COC(C)=O)[C@@H](OC(C)=O)[C@H](OC(C)=O)[C@H]2OC(C)=O)[C@@H](OC(C)=O)[C@@H]1OC(C)=O`, the outcome was inactive.

Consider `O=C(O)c1cc(N=Nc2ccc(S(=O)(=O)Nc3ccccn3)cc2)ccc1O`, for which the AC50 is 14.5 µM (active).

As for `CCCCCCCCO`, the result was inactive.

In the case of `CN(C)c1ccc(Cc2ccc(N(C)C)cc2)cc1`, the result was inactive.

Take `C[C@](N)(Cc1ccc(O)c(O)c1)C(=O)O`: the outcome was inactive.

Turning to `CCOCCOCCOCCO`, the result was inactive.

For `CC[C@H]1CC[C@H](NCc2cc3c(cc2OC)[C@H]2C[C@H]2C(=O)N3C)[C@H](c2ccccc2)N1`, the AC50 was 7.17 µM (active).

As for `Nc1ccc(Nc2ccccc2)cc1`, the AC50 was 20 µM (active).

As to `On1ccccc1=S`, the concentration at half-maximal activity (AC50) is 6.45 µM (active).

With `CCOC(=O)CC(CC(=O)OCC)(OC(C)=O)C(=O)OCC`, the outcome was inactive.

In the case of `O=C(O)c1cccc(Oc2ccccc2)c1`, the result was inactive.

In the case of `Cn1cnc([N+](=O)[O-])c1Sc1ncnc2nc[nH]c12`, the half-maximal activity concentration (AC50) is 10.2 µM (active) and 12 µM (active) and 4.25 µM (active).

Read-out in another assay: Monokine induced gamma interferon (MIG), CXCL9 (gene 4283)
The assay can be described thus: BSK_CASM3C_MIG: BioMAP Diversity Plus: CASM3C Assay for Monokine induced gamma interferon (MIG) Biomarker Activity (AID 2283048).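 Also: MIG protein level measured by ELISA.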 Particulars: primary human coronary artery smooth muscle cells; actives raise or lower the signal.
Turning to `Clc1nc(Cl)c(Cl)c(Cl)c1Cl`, the result was inactive.

Take `CC[C@H]1OC(=O)[C@H](C)[C@@H](O[C@H]2C[C@@](C)(OC)[C@@H](O)[C@H](C)O2)[C@H](C)[C@@H](O[C@@H]2O[C@H](C)C[C@H](N(C)C)[C@H]2O)[C@](C)(O)C[C@@H](C)C(=O)[C@H](C)[C@@H](O)[C@]1(C)O`: the outcome was inactive.

For `CCOc1cccc(-n2cc(C(=O)N3CCN(c4cc(C(=O)O)c5ccccc5c4)CC3)nc2-c2ccc(C)cc2)c1`, the AC50 was 19.2 µM (active).

On to `CC(C)CCCCCCOC(=O)c1ccc(C(=O)OCCCCCCC(C)C)c(C(=O)OCCCCCCC(C)C)c1`, for which the result was inactive.

Turning to `Cc1[nH]cnc1C[C@H]1CCc2c(C)c3ccccc3n2C1=O`, the outcome was inactive.

In the case of `Oc1ccc2c(c1)-c1ccccc1C2`, the outcome was inactive.

In the case of `CCCN(C1CCN(C(=O)C2CCNCC2)CC1)[C@@H]1CCc2ccc(OC)cc2C1`, the result was inactive.

Take `COC(=O)c1ccccc1O`: the result was inactive.

On to `COCCOCCOCCOC`, for which the outcome was inactive.

Take `O=c1[nH]c2ccc(S(=O)CCN3CCC(Cc4ccc(F)cc4)CC3)cc2o1` (stereo not drawn): the result was inactive.

Consider `O=C(O)CC(O)C(=O)O` (stereo not drawn), for which the result was inactive.

Regarding `CC(C)CC(C)(O)C#CC(C)(O)CC(C)C` (stereo not drawn), the outcome was inactive.

As to `CC/C(=C\C(=N/O)C(N)=O)C(C)[N+](=O)[O-]` (stereo not drawn), the outcome was inactive.

Regarding `COCCOc1cc2cc(C(=O)NC3CCN(C(C)C)CC3)n(CC(=O)Nc3ccc(Cl)cn3)c2cn1`, the outcome was inactive.

Take `COC(=O)CC(=O)OC`: the outcome was inactive.

For the compound `C1N2CN3CN1CN(C2)C3`, the outcome was inactive.

`CNCc1ccc(NC(=O)c2c[nH]c3c2C(=O)CCC3)cc1`: the outcome was inactive.

Take `CC(=O)OC[C@H]1O[C@@](COC(C)=O)(O[C@H]2O[C@H](COC(C)=O)[C@@H](OC(C)=O)[C@H](OC(C)=O)[C@H]2OC(C)=O)[C@@H](OC(C)=O)[C@@H]1OC(C)=O`: the outcome was inactive.

As for `O=C(O)c1cc(N=Nc2ccc(S(=O)(=O)Nc3ccccn3)cc2)ccc1O`, the result was inactive.

On to `CCCCCCCCO`, for which the outcome was inactive.

With `CN(C)c1ccc(Cc2ccc(N(C)C)cc2)cc1`, the result was inactive.

As for `C[C@](N)(Cc1ccc(O)c(O)c1)C(=O)O`, the result was inactive.

Turning to `CCOCCOCCOCCO`, the outcome was inactive.

Consider `CC[C@H]1CC[C@H](NCc2cc3c(cc2OC)[C@H]2C[C@H]2C(=O)N3C)[C@H](c2ccccc2)N1`, for which the outcome was inactive.

Regarding `Nc1ccc(Nc2ccccc2)cc1`, the result was inactive.

With `On1ccccc1=S`, the outcome was inactive.

Take `CCOC(=O)CC(CC(=O)OCC)(OC(C)=O)C(=O)OCC`: the result was inactive.

Take `O=C(O)c1cccc(Oc2ccccc2)c1`: the result was inactive.

With `Cn1cnc([N+](=O)[O-])c1Sc1ncnc2nc[nH]c12`, the outcome was inactive.
